# HEK293 tox – cytotoxic in the GLP-1 receptor inverse agonist counter-screen; HEK293 cAMP-luciferase reporter cells, luminescence, 24 h; Potency, µM (titrated, usually from 38.3 µM), without a hit: top-dose activity change, negative = inhibition, most hits filed as inhibitors; 0.13% of 410,000 active; AID 624418;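 note: loss of luciferase light is scored as toxicity; % is set by controls: 0 for no effect and ±100 for the full control effect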
#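 A 23 nL compound transfer followed 12 hours of cell culture at 37 deg C; exposure then lasted 24 hr. Luciferase assay detection reagent was dispensed and plates read for luminescence after a 12 min room-temperature wait.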
# GLP1R ag – agonists of human GLP-1 receptor. Potency, µM (highest dose often 45.6 µM), inactives show at the highest dose activation, actives largely listed as activators. P43220. HEK293 GLP-1R CRE-luciferase, luminescence, 4-6 h; cells express a hypersensitive GLP-1R form. 0.007% of 380,000 active; note: % of control where 0% means no effect
# Target sequence (P43220 whole entry, looked up): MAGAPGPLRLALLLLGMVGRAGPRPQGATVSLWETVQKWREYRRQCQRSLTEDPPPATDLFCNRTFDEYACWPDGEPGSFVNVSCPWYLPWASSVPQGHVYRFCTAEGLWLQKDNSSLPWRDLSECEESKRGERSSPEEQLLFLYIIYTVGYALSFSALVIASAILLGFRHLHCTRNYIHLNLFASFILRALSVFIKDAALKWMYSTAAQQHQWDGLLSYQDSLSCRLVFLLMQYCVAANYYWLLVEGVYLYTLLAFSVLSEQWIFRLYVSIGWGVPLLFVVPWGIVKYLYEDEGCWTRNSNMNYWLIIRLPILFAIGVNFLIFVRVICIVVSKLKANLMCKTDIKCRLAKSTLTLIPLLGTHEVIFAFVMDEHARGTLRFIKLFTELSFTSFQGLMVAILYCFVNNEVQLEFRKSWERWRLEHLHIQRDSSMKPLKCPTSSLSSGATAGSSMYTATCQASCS
# GLP-1R inv ag – GLP-1 receptor (human) inverse agonism. P43220. HEK293 GLP-1R CRE-luciferase, luminescence, 24 h; GLP-1R form is constitutively active. Potency, µM (series often up to 38.3 µM), without a hit: at the top dose activity change, negative = inhibition, hits mostly inhibitors. 1.6% of 410,000 active; note: % is set by controls: 0 for no effect and ±100 for the full control effect; nearly all actives have a fitted effect of over 55% in size
#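 GLP-1R inverse agonism mode: basal reporter luminescence in engineered HEK293 cells measured after one day of compound exposure at 37 deg C, with a 12 min room-temperature detection step.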
# Active calls of the source: *; ? = inconclusive; / = no result shown. Shown are actives, neighbours in structure and some others; about 1.7% of the full set was active somewhere. Calls come from the whole dose curve; as a rule, active = well fitted curve in the direction sought with a large enough effect; inconclusive = small, poorly fitted or top-dose-only effect, or another doubt; inactive = no such curve, though single readings can be large; an effect the other way counts as inactive or inconclusive. Potency is the fitted concentration of half-maximal effect.
SMILES,HEK293 tox,GLP1R ag,GLP-1R inv ag
COc1ccc(S(=O)(=O)N(CCc2ccccc2)CC(=O)Nc2cc(Cl)ccc2C)cc1,-4%,/,7%
CC(NCC(O)COCCC12CC3CC(CC(C3)C1)C2)c1ccccc1 (stereo not drawn),?,-5%,11µM*
CCN1CC(CN(C)Cc2nc(COc3ccccc3)no2)CC1=O (stereo not drawn),9%,3%,11%
OC(CNc1ccnc2cc(Cl)ccc12)CNC1CCCCC1 (stereo not drawn),5µM*,-12%,?
O=C(Nc1ccc(N2CCOCC2)cc1)C1CCN(S(=O)(=O)c2ccccc2F)CC1,-4%,-6%,?
NC(=S)NN=C1c2cc(OCCN3CCOCC3)ccc2-c2ccc(OCCN3CCOCC3)cc21,1.4µM*,-7%,7.9µM*
C[C@H](CO)N1C[C@H](C)[C@H](CN(C)Cc2ccccc2)Oc2ccc(NC(=O)Nc3ccc(F)cc3)cc2C1=O,3%,-1%,11µM*
C[C@@H]1O[C@@]2(CS1)CN1CCC2CC1,/,-2%,/
Cc1cc(C)c2sc(N(CCCN(C)C)C(=O)c3ccc(S(=O)(=O)N(C)Cc4ccccc4)cc3)nc2c1,?,-10%,11µM*
CCCS(=O)(=O)NC(=O)C1(C)CCN(C(=O)c2ccc(F)c(C)c2)C1 (stereo not drawn),-2%,-2%,15%
COc1cccc(N2CCN(C(=O)c3cc4c(=O)n(Cc5cccs5)ccc4nc3C)CC2)c1,3%,/,-19%
CCCCNS(=O)(=O)c1ccc2nc(-c3cccnc3)cc(C(=O)NCCCOC(C)C)c2c1,2%,/,4%
COc1ccc(-c2nc3ccc(C4=C(C)CC(=O)NN4)cc3[nH]2)cc1,/,29%,/
Cc1cc(NC(=O)CCCSc2nc(-c3ccco3)cc(C(F)(F)F)n2)n(-c2ccccc2)n1,-18%,2%,8.9µM*
CCCCN(CCCNc1ncnc2nc[nH]c12)c1ccccc1,-9%,-1%,10µM*
CCOC(=O)Cc1csc(NC(=O)Nc2ccc(Cl)cc2)n1,1%,-1%,11µM*
COc1ccc(C(OCC(O)CNCCc2ccccc2)c2ccc(OC)cc2)cc1 (stereo not drawn),?,7%,?
Cc1ccc(CN2CCc3c(OCc4ccc(F)cc4)cccc3C2=O)cc1,12%,13%,4.5µM*
CC(C)(C)OC(=O)N(CCc1ccccc1)Cc1ccccc1OCc1cccc(NC(=O)C2CC2)c1,-3%,0%,?
COc1ccccc1NC(=S)NCC1CCCCC1,?,5%,10µM*
CC1(C)CC(=O)CC2(C1)NCC(c1ccccc1)c1c2[nH]c2ccccc12 (stereo not drawn),-12%,8%,10µM*
CCN1CCN(c2c(S(=O)(=O)c3ccc(C)c(C)c3)cnc3cc(OC)c(OC)cc23)CC1,-22%,/,?
COc1ccc(C(=O)NCC(c2cccs2)N2CCOCC2)cc1OC (stereo not drawn),-8%,10%,5%
c1ccc(-c2nnc(NC3=NCCC3)o2)cc1,11%,-32%,?
C[C@@H]1CN([C@@H](C)CO)C(=O)c2cc(NC(=O)C3CCCCC3)ccc2O[C@@H](C)CCCCO[C@@H]1CN(C)C(=O)CCCN(C)C,4%,21%,7%
SMILES,HEK293 tox,GLP1R ag,GLP-1R inv ag
O=C(c1cccc(-n2cccc2)c1)N1CCN(S(=O)(=O)c2c(F)cccc2F)CC1,5%,11%,?
CCOC(=O)C1(Cc2cccc(OC)c2)CCN(Cc2cccc(OC)c2OC)CC1,-21%,7%,?
O=C(Cn1cnnn1)N[C@@H]1C(=O)N2C(C(=O)O)=C(CSc3nncs3)CS[C@H]12,/,-1%,/
CC1(C(=O)N(Cc2ccccc2)Cc2ccccc2)CC1(Br)Br (stereo not drawn),5%,-7%,4µM*
COc1ccc(C(=O)Nc2nc3ccccc3[nH]2)cc1,?,-5%,?
COc1cc2nc(N3CCN(c4cc(C)ccc4C)CC3)nc(N)c2cc1OC,?,-8%,5µM*
CC1CC(C)CN(S(=O)(=O)c2ccc(C(C)(C)C)cc2)C1 (stereo not drawn),4%,8%,2µM*
Cc1ccc(NC2=C/C(=N\S(=O)(=O)c3cccs3)c3ccccc3C2=O)c(C)c1,?,-9%,?
CCCCCCN1C[C@H](n2cc(COC(=O)c3ccccc3)nn2)[C@@H](O)C[C@@H]1c1ccccc1,5%,-3%,?
Cc1ccc(C(CNS(=O)(=O)c2ccccc2)N2CCN(C)CC2)cc1 (stereo not drawn),1%,1%,-48%
Cc1cc(-c2nnc(CCC(=O)NCc3cc(F)cc(C(F)(F)F)c3)o2)no1,-2%,10%,-14%
CCOc1ccc(/C=C/c2nc(C#N)c(N3CCCCCC3)o2)cc1,23%,/,-8%
CCNC(=O)CC1C(=O)N(c2ccc(F)cc2)C(=O)N1Cc1ccc(OC)c(OC)c1 (stereo not drawn),14%,-1%,2%
CC(C)N(Cc1nc(-c2ccc(Cl)cc2)no1)C(=O)CCC1CCCC1,9%,-1%,10µM*
Nc1ccn([C@@H]2O[C@H](CO)[C@@H](O)[C@@H]2O)c(=O)n1,-3%,-2%,?
COc1ccc2c(c1)cc1c(=O)n(CC(=O)NC(C)C)nc(C)n12,-3%,/,4%
Cc1ccc(NS(=O)(=O)c2cc(NC(=O)c3ccc4c(c3)NC(=O)CS4)ccc2Cl)c(C)c1,?,-3%,2.5µM*
COc1ccc(-c2nc3scc(CCNS(=O)(=O)c4ccccc4F)n3n2)cc1,4%,/,7%
CN(C)CC(CCC(CN(C)C)C(O)(c1ccccc1)c1ccccc1)C(O)(c1ccccc1)c1ccccc1 (stereo not drawn),?,19%,2.8µM*
COc1ccc2nc(NC(=O)C3CSC4(C)CCC(=O)N34)sc2c1 (stereo not drawn),-5%,-4%,-27%
CC(C)CN1CCC(Oc2cccc(C(=O)NCCc3ccccc3)c2)CC1,?,0%,?
COc1ccccc1NC(=O)c1cc2n(n1)C(C(F)(F)F)CC(c1ccc3c(c1)OCO3)N2 (stereo not drawn),-9%,-21%,2µM*
Cc1ccc(Sc2c(O)c3ccccc3n(C)c2=O)cc1,-8%,-3%,0%
Cc1ccc(-n2nc(C)c3c(C(=O)NCCc4ccccc4)cc(C)nc32)cc1,-2%,/,-29%
COc1cc(C(CC(=O)Nc2ccc(Cl)cn2)N2Cc3ccccc3C2=O)cc(OC)c1OC (stereo not drawn),-9%,12%,-18%
SMILES,HEK293 tox,GLP1R ag,GLP-1R inv ag
COC(=O)c1sccc1S(=O)(=O)N(CC(=O)Nc1ccc(C)cc1)c1ccccc1,-8%,/,?
COc1ccc(S(=O)(=O)N(C)C)cc1NCC(=O)Nc1cccc2ccccc12,-13%,7%,-18%
COc1cccc(C(=O)C(=O)N2CCN(C(=O)OCc3ccccc3)CC2)c1,-12%,/,9%
O=C(CSCc1ccc(F)cc1)N1CCc2c([nH]c3ccccc23)C1c1ccccc1 (stereo not drawn),-8%,/,7.9µM*
COc1ccc(C(=O)C(C)OC(=O)C2CC3CCCC(C2)C3=O)cc1 (stereo not drawn),-4%,0%,-14%
Cc1cc(C)nc(N/N=C/c2sccc2C)n1,-4%,6%,-2%

# Assay outcomes deposited in PubChem by National Center for Advancing Translational Sciences (NCATS).
